High-throughput results (PubChem)
In the library only some 0.51% were active in any assay of this set; here they are far more common.
AddAB inh – less growth of phage-infected E. coli with AddAB; E. coli expressing H. pylori AddAB, absorbance growth; inhibition, % at 11.9 µM; hit rate 0.29% among 330,000; AID 435030; in the data active means inhibition above about 12%;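 further: 0% = vehicle wells of infected cells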
E coli growth-1 – bacterial growth inhibition, counter-screen for AddAB inhibitors; E. coli V3065 growth, OD600 absorbance, 18 h; AID 449728; hit rate 0.27% among 330,000; inhibition, % at 11.9 µM;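 active means inhibition above the campaign's mean inhibition across all tested compounds plus 3 SD, cut at about 9.9% in these data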;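 further: uninfected addAB+ strain grown without phage in ampicillin broth; 0% = DMSO wells and 100% = ciprofloxacin 0.95 µg/ml wells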
Tat export inh – inhibitors of E. coli Tat protein transport; inhibition, % at 10 µM; hit rate 0.036% among 340,000; E. coli MC4100 TorA-mCherry Tat export, fluorescence;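 active means mean replicate inhibition at least 50% and at least half of replicates individually reaching 50%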;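 further: exported cargo escapes ClpAP degradation while cytoplasmic cargo is degraded and loses fluorescence; 0% = median of neutral control wells and 100% = median of NaSCN control wells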
phage Ecoli inh – E. coli growth loss with phage present | growth absorbance | inhibition, % at 11.9 µM | hit rate 0.26% among 360,000 | AID 651602; in the data active means inhibition above about 11%
E coli growth-2 – E. coli growth inhibition. Escherichia coli growth, OD600, 23 h; active compounds read low. OD600 absorbance (no concentration beside the values). hit rate 0.21% among 330,000. AID 1053175;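 active means OD600 absorbance below the run mean of sample wells minus 3.6 SD, in any replicate, cut at about 0.56 in these data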
AddAB conf – confirmation screen: growth loss of phage-infected E. coli expressing H. pylori AddAB; shares compounds with AddAB inh; E. coli V3065 expressing H. pylori AddAB, T4 phage, OD; T4 phage with gene 2 nonsense mutations; inhibition, % at 11.9 µM; hit rate 64% among 880; AID 488942;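 active means mean inhibition above a set limit taken from the earlier primary screen, cut at about 13% in these data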;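 further: higher means less bacterial growth since AddAB block lets phage replicate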
RecBCD counter – AddAB counter-screen: growth loss of RecBCD+ E. coli infected with mutant T4 phage; shares compounds with AddAB inh; E. coli V66 + mutant T4 phage, OD growth; inhibition, % at 11.9 µM; hit rate 73% among 880;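 active means mean inhibition above the mean of solvent-only control wells plus 3 SD, cut at about 4% in these data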;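 further: optical density read after an 18 h incubation at 37 °C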
bact viab count – counter-screen for AddAB inhibitors: inhibitors of bacterial viability; AID 488956; inhibition, % at 11.9 µM; hit rate 35% among 880; shares compounds with AddAB inh; absorbance (AddAB counterscreen); in the data active means inhibition above about 25%
RecBCD conf – confirmation: growth loss of phage-infected RecBCD+ E. coli (RecBCD inhibitor screen). E. coli V66 + T4 2- phage, growth OD. AID 651982. shares compounds with phage Ecoli inh. hit rate 45% among 890. inhibition, % at 11.9 µM;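 active means mean inhibition over triplicates exceeding the hit threshold derived in the original primary screen, cut at about 11% in these data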
Ecoli viability – inhibits E. coli viability, flagging RecBCD hits as nonselective; shares compounds with phage Ecoli inh; absorbance (OD) growth; inhibition, % at 11.9 µM; hit rate 29% among 890; AID 651983; in the data active means inhibition above about 20%;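 further: E. coli strain V66 grown with compound alone and no phage infection; 0% = bacteria with DMSO vehicle only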
AddAB counter – growth loss of phage-infected AddAB E. coli, RecBCD counter-screen. shares compounds with phage Ecoli inh. E. coli expressing H. pylori AddAB + T4 phage, OD growth; gene 2 mutant T4, recBCD-deleted host. inhibition, % at 11.9 µM. hit rate 45% among 890;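 active means mean inhibition above the solvent-only control wells' mean plus 3 SD, cut at about 22% in these data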;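 further: higher means less bacterial growth from phage killing when AddAB is blocked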
* marks the source's active call; other numbers are inactive results; . = no result given.

SMILES	AddAB inh	E coli growth-1	Tat export inh	phage Ecoli inh	E coli growth-2	AddAB conf	RecBCD counter	bact viab count	RecBCD conf	Ecoli viability	AddAB counter
O=C1c2ccccc2C2=Nc3ccccc3SC(c3cccc(F)c3)C12 (stereo not given)	8	12*	-33	16*	0.59	.	.	.	12*	9	26*
CCOC(=O)c1c(C)nc(C)c2c(=O)oc3ccccc3c12	98*	99*	8	1	0.69	-3	-2	-3	.	.	.
CC1NC(=O)[C@@]2(C)C(c3ccccc3)C3COc4ccccc4C3N2C1=O (stereo not given in full)	.	.	.	.	0.73	.	.	.	.	.	.
[N-]=[N+]=NC(CCN1CCC(O)CCC1=O)c1ccccc1 (stereo not given)	.	.	.	.	0.69	.	.	.	.	.	.
C=CCNC(=O)C(=Cc1ccc(OC)cc1)NC(=O)c1ccc([N+](=O)[O-])cc1	.	.	.	.	0.72	.	.	.	.	.	.
Cc1cc(C(=O)NNC(=O)CCCOc2ccccc2)c(C)o1	-1	-1	-6	-1	0.62	.	.	.	.	.	.
O=C(NNC(=O)c1cc2ccccc2cc1O)Nc1ccc(Br)cc1	15*	11*	2	15*	0.69	14*	17*	14	7	7	9
O=C(Nc1cccc(F)c1)Nc1cccc(Cl)c1	8	10	0	14*	0.41*	.	.	.	13*	13	8
COc1ccc(C=NS(=O)(=O)c2cccs2)cc1	.	.	.	.	0.71	.	.	.	.	.	.
O=C(CSc1nc2ccccc2s1)Nc1ccc(N2CCOCC2)c(Cl)c1	21*	12*	-23	16*	0.66	19*	12*	16	11	13	24*
CCOc1cc(C=NNC(=O)CCn2nc(C)cc2C)ccc1O	.	.	.	.	0.67	.	.	.	.	.	.
CCc1cn(C2CC(O)C(CO)O2)c(=O)[nH]c1=O (stereo not given)	20*	13*	4	12*	0.62	35*	13*	11	14*	10	31*
Cc1ccc(C(=O)Nc2nnc(-c3ccco3)o2)cc1C	10	-3	-3	-4	0.64	.	.	.	.	.	.
CC(O)Cc1cn(-c2cc3cc(C#Cc4ccsc4)ccc3oc2=O)nn1 (stereo not given)	.	.	.	.	0.64	.	.	.	.	.	.
Cc1ccc(-c2[nH]c3cc(C(=O)NCCCn4ccnc4)ccc3c(=O)c2O)cc1	11	8	-3	11*	0.68	.	.	.	3	5	7
CCCCCCCCn1c2c(c(=N)c3ccccc31)CCC2	.	.	-1	8	0.59	.	.	.	.	.	.
CCCn1c(NC(=O)c2cccc(C)c2C)nc2ccccc21	-2	-4	8	.	0.67	.	.	.	.	.	.
COc1ccccc1OCC(=O)N/N=C/C=C/c1ccc([N+](=O)[O-])o1	83*	54*	20	12*	.	101*	24*	94*	18*	23*	99*
CCCCNC1=CC(=O)C(=O)c2ccccc21	29*	25*	-29	21*	0.42*	32*	9.9*	19	13*	15	22*
O=C(NNC(=O)c1ccccc1O)c1cc2ccccc2o1	20*	13*	3	11*	0.55	10	11*	8	8	10	4
O=C(C=Cc1ccc2c(c1)S(=O)(=O)N(Cc1ccccc1)C2CC(=O)N1CCOCC1)N1CCOCC1 (stereo not given)	.	.	.	.	0.62	.	.	.	.	.	.
COc1c(N2CCN(C(=S)NC3CC4CCC3C4)C(C)C2)c(F)cc2c(=O)c(C(=O)O)cn(C3CC3)c12 (stereo not given)	99*	99*	64*	99*	0.092*	102*	101*	101*	101*	103*	103*
Cc1cc(Cl)ccc1NC(=S)NCc1ccccc1Cl	16*	6	4	1	0.65	15*	15*	14	.	.	.
COc1cccc(/C=N/Nc2ccc([N+](=O)[O-])cn2)c1O	26*	22*	-1	18*	.	21*	17*	18	12*	18	16
Fc1ccc(NC(=S)NCc2ccccc2Cl)cc1	14*	13*	-10	12*	0.66	36*	25*	35*	17*	24*	38*
SMILES	AddAB inh	E coli growth-1	Tat export inh	phage Ecoli inh	E coli growth-2	AddAB conf	RecBCD counter	bact viab count	RecBCD conf	Ecoli viability	AddAB counter
Cc1cc(C)cc(C(O)c2ncc(-c3ccc4ccccc4c3)[nH]2)c1 (stereo not given)	.	.	.	18*	.	.	.	.	12*	15	26*
O=C(CN1C(=O)S/C(=C\c2ccc(O)cc2)C1=O)c1ccccc1	1	0	-12	3	.	.	.	.	.	.	.
C=Cc1cnc([N+](=O)[O-])n1C	.	.	.	29*	.	.	.	.	19*	21*	97*
O=[N+]([O-])c1ccc(/C=[N+](\[O-])CCO)o1	99*	99*	14	97*	.	98*	99*	99*	105*	107*	105*
Cc1ccc(S(=O)(=O)N2CCC(C(=O)NNC(=O)c3ccccc3O)CC2)cc1	10	6	-2	9	0.73	.	.	.	.	.	.
COc1ccc(C=NNC(=O)COc2cccc3ccccc23)c(C(=O)O)c1OC	.	.	.	.	0.69	.	.	.	.	.	.
CC(=O)N1CCN(c2ccc(NC(=O)c3ccc([N+](=O)[O-])o3)cc2Cl)CC1	14*	5	-4	6	0.62	56*	4.9*	15	.	.	.
CCOc1ccc(C=NNC(=O)c2cccc3ccccc23)c(OCC)c1	.	.	.	.	0.65	.	.	.	.	.	.
COc1ccc(NC(=O)N(C)CC2Oc3c(NS(=O)(=O)c4cccs4)cccc3C(=O)N(C(C)CO)CC2C)cc1 (stereo not given)	.	.	.	.	0.66	.	.	.	.	.	.
CC[C@H]1OC(=O)[C@H](C)[C@@H](O[C@H]2C[C@@](C)(OC)[C@@H](O)[C@H](C)O2)[C@H](C)[C@@H](O[C@@H]2O[C@H](C)C[C@H](N(C)C)[C@H]2O)[C@](C)(O)C[C@@H](C)C(=O)[C@H](C)[C@@H](O)[C@]1(C)O	22*	20*	39	27*	.	45*	17*	18	19*	20*	32*
CCn1cc(C(=O)NCc2ccccn2)c(=O)c2cc(F)c(N3CCN(C)CC3)cc21	98*	93*	5	6	.	99*	16*	98*	.	.	.
O=C(CCN1CCN(c2ccccc2)CC1)N/N=C/c1ccc([N+](=O)[O-])o1	26*	7	7	7	.	78*	4	7	.	.	.
